# Columns and labels:
# [1] = test system: Human papillomavirus type 1a protein E7 (residues 44-93); assay: small molecules binding HPV E7 44-93 – biochemical, small-molecule microarray, residues 44-93, 635 nm fluorescence, primary screen (AID 1108); conditions: fluorescence 635 nm, higher = more signal;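 note: E7 fragment applied at 1 µg/mL in TBST for 1 h at 4 C; score combines spot fluorescence with its signal to noise ratio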
# [2] = hepatitis C replication reporter changes, two-sided – Huh7 cells, luciferase reporter, HCV replication inhibitor project, primary screen (AID 1109); conditions: Huh7 HCV replicon luciferase reporter, 48 h; higher = more signal;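 note: huh7 hepatoma cells harbouring a luciferase neomycin HCV replicon reporter; luciferase luminescence as measure of HCV replicon replication; test concentration not given here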
# [3] = biological target: Left-right determination factor 2 (Homo sapiens) (UniProt O00292); assay: small molecules binding LEFTY2 protein – biochemical, small-molecule microarray, 635 nm fluorescence scan, primary screen (AID 1110); conditions: higher = more signal
# [4] = biological target: Calmodulin-1 (Homo sapiens) (UniProt P0DP23); assay: small molecules binding calmodulin-1 with EGTA – biochemical, small-molecule microarray, Cy5-labelled CALM1, profiling panel (AID 1111); conditions: Cy5-CALM1 binding fluorescence, higher = more signal;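 note: labelled calmodulin applied in Tris saline Tween buffer holding calcium plus EGTA and DTT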
# [5] = biological target: Calmodulin-1 (Homo sapiens) (UniProt P0DP23); assay: small molecules binding Ca-loaded calmodulin-1 – biochemical, small-molecule microarray, Cy5-labelled CALM1, plus calcium, artefact control for SMM control-protein annotation, profiling panel (AID 1112); conditions: Cy5-CALM1 binding fluorescence, higher = more signal;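 note: score merges spot fluorescence with signal to noise from triplicate slides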
# [6] = probe aWnt5a binding to arrayed compounds – biochemical, biotinylated probe, 635/667 nm fluorescence, primary screen (AID 1113); conditions: small-molecule microarray, higher = more signal;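 note: score merges 667 nm fluorescence intensity with signal-to-noise per printed feature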
# [7] = probe aShh binding to arrayed compounds – biochemical, biotinylated probe, 635/667 nm fluorescence, primary screen (AID 1114); conditions: small-molecule microarray, higher = more signal;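 note: probe is biotin-labelled aShh protein from a stem cell growth factor screen; measures binding of labelled protein to compounds printed on the slide; score merges feature fluorescence at 667 nm with signal-to-noise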
# [8] = probe aNog binding to arrayed compounds – biochemical, biotinylated probe, 635/667 nm fluorescence, primary screen (AID 1115); conditions: small-molecule microarray, higher = more signal;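 note: probe is biotinylated aNog protein used at 0.15 µg/mL for 1 h at 4 C; z-score combines 667 nm fluorescence of each spot with its signal to noise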
# [9] = biological target: Torsin-1A-interacting protein 1 (Homo sapiens) (UniProt Q5JTV8); assay: compound microarray binding of lysate hLAP1 – cell lysate, small-molecule microarray, COS7 lysate, 635/667 nm fluorescence, primary screen (AID 1116); conditions: 635 nm fluorescence, higher = more signal
# [10] = biological target: Alpha-bungarotoxin (Bungarus multicinctus) (UniProt P60615); assay: compounds binding labelled alpha-BTX control protein – biochemical, small-molecule microarray, Alexa647 label, 635/667 nm fluorescence, artefact control for SMM control protein annotation, profiling panel (AID 1117); conditions: alpha-BTX-A647 binding fluorescence, higher = more signal
# Alpha-bungarotoxin (Bungarus multicinctus), sequence (P60615 whole entry, looked up): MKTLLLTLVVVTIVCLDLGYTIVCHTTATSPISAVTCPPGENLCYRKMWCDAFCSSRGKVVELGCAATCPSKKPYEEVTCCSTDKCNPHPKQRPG
# Torsin-1A-interacting protein 1 (Homo sapiens), sequence (Q5JTV8 whole entry, looked up): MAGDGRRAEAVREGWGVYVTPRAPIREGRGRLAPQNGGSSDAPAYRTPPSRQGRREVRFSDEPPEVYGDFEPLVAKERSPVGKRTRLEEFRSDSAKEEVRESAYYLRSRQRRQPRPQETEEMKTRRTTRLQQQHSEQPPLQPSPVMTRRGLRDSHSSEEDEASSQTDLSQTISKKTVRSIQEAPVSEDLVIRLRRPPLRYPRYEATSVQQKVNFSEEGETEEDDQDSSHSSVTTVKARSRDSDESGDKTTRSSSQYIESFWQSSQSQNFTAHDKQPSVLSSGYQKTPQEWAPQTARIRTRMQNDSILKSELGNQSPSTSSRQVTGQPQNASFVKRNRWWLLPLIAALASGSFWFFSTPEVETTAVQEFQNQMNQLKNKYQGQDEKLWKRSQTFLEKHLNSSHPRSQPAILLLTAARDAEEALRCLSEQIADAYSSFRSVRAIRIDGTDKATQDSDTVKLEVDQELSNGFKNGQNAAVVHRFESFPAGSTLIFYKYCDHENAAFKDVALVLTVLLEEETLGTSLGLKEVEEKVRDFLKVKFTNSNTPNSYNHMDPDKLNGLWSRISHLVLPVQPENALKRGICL
# Left-right determination factor 2 (Homo sapiens), sequence (O00292 whole entry, looked up): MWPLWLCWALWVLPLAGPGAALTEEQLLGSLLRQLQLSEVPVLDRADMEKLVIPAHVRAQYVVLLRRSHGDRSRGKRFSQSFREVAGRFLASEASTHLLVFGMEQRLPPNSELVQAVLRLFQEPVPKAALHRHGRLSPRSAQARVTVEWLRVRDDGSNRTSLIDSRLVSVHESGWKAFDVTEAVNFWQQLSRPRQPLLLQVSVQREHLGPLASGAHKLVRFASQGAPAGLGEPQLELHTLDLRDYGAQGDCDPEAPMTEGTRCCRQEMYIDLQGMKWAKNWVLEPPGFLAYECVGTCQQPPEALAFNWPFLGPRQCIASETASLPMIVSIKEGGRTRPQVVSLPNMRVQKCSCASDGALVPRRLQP
Compound,composite z-score [1],z-score [2],composite z-score [3],composite z-score [4],composite z-score [5],composite z-score [6],composite z-score [7],composite z-score [8],composite z-score [9],composite z-score [10]
CO[C@H]1O[C@H](CO)[C@@H](OC(=O)Nc2ccc(Br)cc2)[C@@H]2OC(=O)[C@@H](Cc3ccccc3)C/C=C/C[C@H](Cc3ccccc3)C(=O)O[C@@H]12,0.816,-3.75,0.142,0.534,0.149,0.218,0.0483,1.04,0.325,0.804
NCCCCCNC(=O)[C@@H]1C[C@@H]2C(=O)N[C@@H](CCCCN)C(=O)N2[C@@H]1c1ccc(O)cc1,1.37,-1.48,1.15,1.44,0.325,-0.0286,0.246,-0.103,1.51,1.2
COc1ccc([Si](C)(C)[C@H]2[C@H](CC(=O)N3CCC[C@H]3CO)O[C@@]3(C(=O)N(Cc4ccc(N5CCOC5=O)cc4)c4ccccc43)[C@@H]2C)cc1,1.37,-2.52,0.75,0.655,0.0967,0.0194,-0.223,-0.172,0.833,1.08
COc1cc(NN2C(C(O)c3ccco3)C=CC3C(=O)N(C)C(=O)C32)cc(OC)c1OC (stereo not given),0.02,-0.0965,0.173,0.723,-0.0913,0.107,0.394,0.415,0.447,0.509
[N-]=[N+]=Nc1ccccc1C[C@]1(C(=O)NCC(O)CO)COC(c2ccc(OCCCO)cc2)=N1 (stereo not given in full),0.776,-0.677,-0.314,1.32,0.37,-0.132,0.275,-0.236,2.01,-0.633
COc1cc(NN2C(C(O)c3ccc(N(C)C)cc3)C=CC3C(=O)N(c4ccccc4)C(=O)C32)cc(OC)c1OC (stereo not given),1.36,-0.99,0.143,0.68,0.0572,0.112,0.184,0.531,0.639,0.738
CC(C)[Si]1(C(C)C)OCc2cc(-c3ccc(-c4ccc(Cl)c(Cl)c4)o3)nc(-c3ccccc3)c21,-0.922,-1.16,-1.59,-0.856,-0.341,-0.16,0.0121,-0.418,-1.16,-0.597
CCCN1C(=O)[C@@]2(Cc3ccccc31)N=C(c1ccc(OCCCO)cc1)O[C@H]2c1ccccc1,1.41,-2.52,-0.256,0.354,-0.29,0.0857,0.123,0.587,1.28,1.17
C=CC[C@]1(C(=O)N2CCOCC2)COC(c2ccc(OCCCO)cc2)=N1,1.53,-0.164,-0.233,1.64,-0.497,-0.0236,0.381,1.11,1.98,2.21
CCN(CC)c1ccc(N2CC=CC34O[C@@H]5/C=C\CCCOC(=O)C5[C@H]3C(=O)N(C(C)CO)[C@@H]4C2=O)cc1 (stereo not given in full),-0.0836,-0.261,-0.469,-0.479,-0.619,-0.0405,0.297,0.0073,-0.421,1.04
COCCOC(=O)N1C(=O)[C@@]2(c3cc(C#CC4=CCCCC4)ccc31)[C@H](c1ccccc1OCCO)N1[C@H](c3ccccc3)[C@H](c3ccccc3)OC(=O)[C@H]1[C@@H]2C(=O)NC[C@H](O)c1ccccc1,1.4,-3.19,0.869,1.04,0.213,0.0839,0.0081,-0.939,0.978,1.64
C=C(C(=O)CC[C@H](OC(=O)c1ccccc1-c1ccccc1C(=O)O)c1cccc(OCCO)c1)C(C)C,-0.304,-1.73,-0.103,-0.119,-0.409,-0.184,-0.0605,-0.1,-0.126,0.436
C=CCN1C(=O)[C@]2(CCC(=O)OC(C)(C)C)N=C(c3ccc(OCCCO)cc3)O[C@@H]2c2ccccc21,0.841,-2.91,0.272,1.23,-0.0414,-0.0441,0.131,-0.292,0.423,1.38
COC(=O)[C@@H]1N=C(c2ccc(OCCCO)cc2)O[C@@H]1c1ccccc1,-1.38,-1.94,-1.55,-0.494,-0.294,-0.152,-0.0709,-0.59,-0.992,-0.213
CCCC[C@@H](O)C1=C(COC)C[C@H]2C(=O)N(Cc3ccccc3)C(=O)[C@H]2[C@H]1CO,0.34,-0.655,0.568,-0.37,-0.359,0.0102,-0.345,0.116,0.515,0.516
C=CCC(OC(C)=O)[C@@H]1[C@@H](N(Cc2cccc3ccccc23)C(=O)Cc2ccc(F)cc2)c2cc(OCCCO)ccc2N1C(=O)c1ccc2ccccc2c1 (stereo not given in full),0.408,-0.204,0.171,-0.0876,0.441,-0.124,-0.0626,-0.17,-0.0393,0.0927
C=CCNC(=O)[C@@H]1[C@H]2C(=O)O[C@H](c3ccccc3)[C@H](c3ccccc3)N2[C@H](c2ccccc2OCCO)[C@@]12C(=O)Nc1ccc(C#CCC(C(=O)OC)C(=O)OC)cc12,0.562,-3.28,-0.034,0.138,-0.147,-0.0258,-0.147,-0.303,0.458,0.894
COc1cc(OC)c(C(O)C2C=CC3C(=O)N(Cc4ccccc4)C(=O)C3N2n2cnnc2)cc1Br (stereo not given),1.36,-1.61,-0.6,0.181,0.595,0.0173,-0.131,0.665,0.781,0.871

# From PubChem BioAssay
